The compounds below were run on Plasmodium falciparum (assay: GSK_TCMDC: Inhibition of Plasmodium falciparum 3D7 in whole red blood cells, using parasite LDH activity as an index of growth. Test compounds present at 2uM).
Format: functional
With `CCOc1ccc(C(C)NC(=O)c2ccc(OC)c(Br)c2)cc1OCC` (stereo not given) the Inhibition was 100%. `CC(C)C1CCc2nc(N)nc(N)c2C1.Cl` (stereo not given) gave an Inhibition of 95%. For `Cc1cc(NCCc2cccc(F)c2)nc(NC(=N)Nc2cccc(C(F)(F)F)c2)n1`, the Inhibition was 100%. Work on `COc1cccc(Nc2c(C(N)=O)cnc3ccc(-c4ccccc4)cc23)c1` yielded an Inhibition of 98%. Compound `CCCNc1ccc2nccc(CCN3CCC(NCc4ccc5c(c4)NC(=O)CS5)CC3)c2n1.Cl` has an Inhibition of 94%. For `CCN1CCN(c2cc(C)c3cc(NC(=O)c4ccc(Br)o4)ccc3n2)CC1`, the Inhibition was 98%. Work on `COc1ccc(CNCc2ccccc2)cc1-c1ccc(S(=O)(=O)NCCN2CCCC2)c(F)c1.O=C(O)C(F)(F)F` yielded an Inhibition of 87%. With `CC(C)(O)CC(C)(C)c1cc(Cl)ccc1O` the Inhibition was 96%. For `CN(C)C(=O)c1ccc(CN(Cc2ccc3c(c2)OCCO3)Cc2ccc3c(c2)OCO3)cc1`, the Inhibition was 89%. Work on `Cc1nc(-c2nc(NCc3ccncc3)ncc2-c2ccsc2)sc1C` yielded an Inhibition of 91%. For `Cn1cccc1C(=O)C(=O)Nc1ccc(-c2ccc(-c3nc4cc(F)ccc4[nH]3)cc2)cc1`, the Inhibition was 92%. Work on `CCc1c(CCNCCCCCCNCc2ccc3c(c2CC)OCO3)ccc(OC)c1OC.Cl` yielded an Inhibition of 100%. Compound `O=C(Nc1cccc(CN2CCCN(CCc3ccccc3)CC2)c1)c1cc2ccccc2s1.O=C(O)C(F)(F)F` has an Inhibition of 93%. `O=C(Nc1ccc(Cn2ncc(N3CCCNCC3)c(Cl)c2=O)cc1)Nc1ccc(-c2ccccc2)cc1` was tested, and the Inhibition was 93%. `Cn1cnc(CCNC(=O)c2ccc(-c3ccc(-c4nc5cc(C(F)(F)F)ccc5[nH]4)s3)cc2)c1` was tested, and the Inhibition was 100%. `CC(C)(Oc1c(C2CCN(CCCCNC(=O)c3ccc(-c4ccc(C#N)cc4)cc3)CC2)ccc2c1CCCC2)C(N)=O` gave an Inhibition of 100%. With `CN1Cc2ccc(NS(=O)(=O)c3ccc(-c4ccoc4)cc3)cc2C1.Cl` the Inhibition was 97%. With `COc1cc(NC(=O)c2cc([N+](=O)[O-])ccc2NC(=O)CNC2CCCCC2C)cc(OC)c1` (stereo not given) the Inhibition was 87%. `COc1cc2cc(C(=O)Nc3ccccc3)c(N)nc2cc1OC` showed an Inhibition of 90%. `CC1CN(CC(O)Cn2c3ccc(Br)cc3c3cc(Br)ccc32)CC(C)O1` (stereo not given) was tested, and the Inhibition was 100%. For `Cc1ccc(Nc2ccnc(Nc3ccc(C)c(F)c3)n2)cc1O.Cl`, the Inhibition was 100%. `O=C(O)C(F)(F)F.OCC1CCN(Cc2ccc(-c3ccc(-c4nc5ccccc5[nH]4)cc3)cc2)CC1` gave an Inhibition of 100%. With `CCCS(=O)(=O)c1nc(S(=O)(=O)c2ccc(Cl)cc2)c(N2CCCCC2)s1` the Inhibition was 87%. For `NC1CCN(Cc2ccc(-c3ccc(-c4nc5ccccc5[nH]4)s3)cc2)C1.O=C(O)C(F)(F)F` (stereo not given), the Inhibition was 100%. `CCC(C)CN1C(=O)C(c2ccccc2)(c2ccccc2)N=C1N.O=CO` (stereo not given) was tested, and the Inhibition was 98%. With `CN(c1ccccc1C(=O)Nc1cc(Cl)ccc1Oc1ccccc1)S(=O)(=O)c1ccccc1` the Inhibition was 99%. In the case of `C=Cc1ccc(-c2c(C)[nH]c(C)c(Br)c2=O)cc1`, the Inhibition is reported as 98%. Work on `Fc1ccc2[nH]c(-c3cccc(-c4ccc(CNCCN5CCNCC5)cc4)c3)nc2c1.O=C(O)C(F)(F)F` yielded an Inhibition of 90%. With `CC(C)CNCc1ccc(-c2cccc(CN(CCN(C)C)C(=O)NCCc3ccccc3)c2)cc1.O=C(O)C(F)(F)F` the Inhibition was 91%. `COc1cccc(C(=O)Nc2ccc(-c3nc4ccccc4[nH]3)cc2)c1` was tested, and the Inhibition was 95%. `Cc1cc(Nc2cccc(C(F)(F)F)c2)nc2ccc(NC(=O)c3ccc(=O)[nH]c3)cc12` was tested, and the Inhibition was 100%. `COc1ccc(C=C2SC(=N)N(c3ccccc3OC)C2=O)cc1` gave an Inhibition of 97%. `COc1cc(Nc2nccc(Nc3ccc4c(C)n[nH]c4c3)n2)cc2ccccc12.Cl` was tested, and the Inhibition was 100%. Work on `O=C(NCCN1CCOCC1)c1ccc(-c2ccc(CNCCCc3ccccc3)cc2)nc1.O=C(O)C(F)(F)F` yielded an Inhibition of 97%. With `COC(=O)c1ccc(OCC(O)CO)cc1O` (stereo not given) the Inhibition was 100%. With `Cn1cc(CCNc2ccnc(N3CCC(c4ncc[nH]4)CC3)n2)c2ccccc21` the Inhibition was 92%. For `O=S(=O)(c1ccc(Oc2ccccc2)cc1)N(CCC(O)(C(F)(F)F)C(F)(F)F)Cc1cccc(O)c1`, the Inhibition was 100%. Compound `COc1ccc(-c2ccc(NC(=O)c3ccc(Cl)cc3)cc2)cc1CN1CCNCC1.O=C(O)C(F)(F)F` has an Inhibition of 99%. For `COc1ccccc1-c1cccc2c(NC(=O)Nc3ccc4nccc(N5CCN(C)CC5)c4c3)ccnc12`, the Inhibition was 94%. Compound `CCOc1ccc(Nc2cc(C)nc(Nc3ccc(OCC)cc3)n2)cc1` has an Inhibition of 100%.

These compounds were tested on Plasmodium falciparum (assay: GSK_TCMDC: Inhibition of Plasmodium falciparum Dd2 in whole red blood cells, using parasite LDH activity as an index of growth. Test compounds present at 2uM).
Format: functional
`CCOc1ccc(C(C)NC(=O)c2ccc(OC)c(Br)c2)cc1OCC` (stereo not given) was tested, and the Inhibition was 100%. With `CC(C)C1CCc2nc(N)nc(N)c2C1.Cl` (stereo not given) the Inhibition was 0%. With `Cc1cc(NCCc2cccc(F)c2)nc(NC(=N)Nc2cccc(C(F)(F)F)c2)n1` the Inhibition was 99%. `COc1cccc(Nc2c(C(N)=O)cnc3ccc(-c4ccccc4)cc23)c1` was tested, and the Inhibition was 99%. In the case of `CCCNc1ccc2nccc(CCN3CCC(NCc4ccc5c(c4)NC(=O)CS5)CC3)c2n1.Cl`, the Inhibition is reported as 17%. For `CCN1CCN(c2cc(C)c3cc(NC(=O)c4ccc(Br)o4)ccc3n2)CC1`, the Inhibition was 13%. Compound `COc1ccc(CNCc2ccccc2)cc1-c1ccc(S(=O)(=O)NCCN2CCCC2)c(F)c1.O=C(O)C(F)(F)F` has an Inhibition of 42%. `CC(C)(O)CC(C)(C)c1cc(Cl)ccc1O` was tested, and the Inhibition was 1%. `CN(C)C(=O)c1ccc(CN(Cc2ccc3c(c2)OCCO3)Cc2ccc3c(c2)OCO3)cc1` was tested, and the Inhibition was 95%. Compound `Cc1nc(-c2nc(NCc3ccncc3)ncc2-c2ccsc2)sc1C` has an Inhibition of 83%. Compound `Cn1cccc1C(=O)C(=O)Nc1ccc(-c2ccc(-c3nc4cc(F)ccc4[nH]3)cc2)cc1` has an Inhibition of 33%. In the case of `CCc1c(CCNCCCCCCNCc2ccc3c(c2CC)OCO3)ccc(OC)c1OC.Cl`, the Inhibition is reported as 19%. `O=C(Nc1cccc(CN2CCCN(CCc3ccccc3)CC2)c1)c1cc2ccccc2s1.O=C(O)C(F)(F)F` showed an Inhibition of 39%. `O=C(Nc1ccc(Cn2ncc(N3CCCNCC3)c(Cl)c2=O)cc1)Nc1ccc(-c2ccccc2)cc1` was tested, and the Inhibition was 41%. `Cn1cnc(CCNC(=O)c2ccc(-c3ccc(-c4nc5cc(C(F)(F)F)ccc5[nH]4)s3)cc2)c1` was tested, and the Inhibition was 99%. For `CC(C)(Oc1c(C2CCN(CCCCNC(=O)c3ccc(-c4ccc(C#N)cc4)cc3)CC2)ccc2c1CCCC2)C(N)=O`, the Inhibition was 82%. In the case of `CN1Cc2ccc(NS(=O)(=O)c3ccc(-c4ccoc4)cc3)cc2C1.Cl`, the Inhibition is reported as 2%. `COc1cc(NC(=O)c2cc([N+](=O)[O-])ccc2NC(=O)CNC2CCCCC2C)cc(OC)c1` (stereo not given) gave an Inhibition of 78%. Work on `COc1cc2cc(C(=O)Nc3ccccc3)c(N)nc2cc1OC` yielded an Inhibition of 0%. `CC1CN(CC(O)Cn2c3ccc(Br)cc3c3cc(Br)ccc32)CC(C)O1` (stereo not given) gave an Inhibition of 100%. `Cc1ccc(Nc2ccnc(Nc3ccc(C)c(F)c3)n2)cc1O.Cl` showed an Inhibition of 27%. `O=C(O)C(F)(F)F.OCC1CCN(Cc2ccc(-c3ccc(-c4nc5ccccc5[nH]4)cc3)cc2)CC1` showed an Inhibition of 84%. With `CCCS(=O)(=O)c1nc(S(=O)(=O)c2ccc(Cl)cc2)c(N2CCCCC2)s1` the Inhibition was 34%. `NC1CCN(Cc2ccc(-c3ccc(-c4nc5ccccc5[nH]4)s3)cc2)C1.O=C(O)C(F)(F)F` (stereo not given) gave an Inhibition of 99%. Work on `CCC(C)CN1C(=O)C(c2ccccc2)(c2ccccc2)N=C1N.O=CO` (stereo not given) yielded an Inhibition of 79%. `CN(c1ccccc1C(=O)Nc1cc(Cl)ccc1Oc1ccccc1)S(=O)(=O)c1ccccc1` was tested, and the Inhibition was 42%. In the case of `C=Cc1ccc(-c2c(C)[nH]c(C)c(Br)c2=O)cc1`, the Inhibition is reported as 96%. In the case of `Fc1ccc2[nH]c(-c3cccc(-c4ccc(CNCCN5CCNCC5)cc4)c3)nc2c1.O=C(O)C(F)(F)F`, the Inhibition is reported as 0%. `CC(C)CNCc1ccc(-c2cccc(CN(CCN(C)C)C(=O)NCCc3ccccc3)c2)cc1.O=C(O)C(F)(F)F` gave an Inhibition of 37%. `COc1cccc(C(=O)Nc2ccc(-c3nc4ccccc4[nH]3)cc2)c1` was tested, and the Inhibition was 19%. Compound `Cc1cc(Nc2cccc(C(F)(F)F)c2)nc2ccc(NC(=O)c3ccc(=O)[nH]c3)cc12` has an Inhibition of 60%. In the case of `COc1ccc(C=C2SC(=N)N(c3ccccc3OC)C2=O)cc1`, the Inhibition is reported as 95%. `COc1cc(Nc2nccc(Nc3ccc4c(C)n[nH]c4c3)n2)cc2ccccc12.Cl` was tested, and the Inhibition was 82%. `O=C(NCCN1CCOCC1)c1ccc(-c2ccc(CNCCCc3ccccc3)cc2)nc1.O=C(O)C(F)(F)F` showed an Inhibition of 10%. For `COC(=O)c1ccc(OCC(O)CO)cc1O` (stereo not given), the Inhibition was 23%. `Cn1cc(CCNc2ccnc(N3CCC(c4ncc[nH]4)CC3)n2)c2ccccc21` was tested, and the Inhibition was 5%. With `O=S(=O)(c1ccc(Oc2ccccc2)cc1)N(CCC(O)(C(F)(F)F)C(F)(F)F)Cc1cccc(O)c1` the Inhibition was 99%. With `COc1ccc(-c2ccc(NC(=O)c3ccc(Cl)cc3)cc2)cc1CN1CCNCC1.O=C(O)C(F)(F)F` the Inhibition was 24%. `COc1ccccc1-c1cccc2c(NC(=O)Nc3ccc4nccc(N5CCN(C)CC5)c4c3)ccnc12` showed an Inhibition of 34%. `CCOc1ccc(Nc2cc(C)nc(Nc3ccc(OCC)cc3)n2)cc1` showed an Inhibition of 49%.

Source: ChEMBL document CHEMBL1157539, “Thousands of chemical starting points for antimalarial lead identification” (Nature, 2010)
